Pf apPOL block: Pf-apPOL DNA polymerase inhibition; Recombinant Pf-apPOL, molecular beacon fluorescence, 1.5 h; inhibition, % at 10 µM; 210,000 tested, 0.25% active; AID 1794808
mHTT CaM bind: disrupts binding of mutant huntingtin to calmodulin | P42858 | AlphaScreen His-mHTT/GST-CaM binding, luminescence | inhibition, % at 15 µM | 190,000 tested, 3.6% active;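 further: 0% = both proteins with DMSO and 100% = one protein alone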
* marks the source's active call; other numbers are inactive results; x = no result given. Sampled rows, rich in hits. Any-hit rate of the full collection: about 3.6%. No stated cut-off is given here; in the data, active means inhibition above about 50%; inactive means the rest.

SMILES	Pf apPOL block	mHTT CaM bind
CCCCN1C(=O)/C(=C/c2c(N3CCCC3)nc3c(C)cccn3c2=O)SC1=S	x	13
O=[N+]([O-])c1cccc(/C=C/c2ccccn2)c1	67*	-2
COc1cccc(C=C2Oc3c(ccc4c3CN(Cc3ccccn3)CO4)C2=O)c1	-33	99*
C[C@@]12CCC=C[C@H]1[C@H](c1ccc(C(F)(F)F)cc1)N(Cc1ccccc1)C2=O	-2	83*
COc1cccc(-c2ccc3nc(N4CCC(C(=O)N5CCCC5)CC4)sc3n2)c1	-2	36
Fc1ccc(N=Cc2ccccc2)cc1	9	x
CN(C)CCCN(C(=O)Cc1ccccc1)c1nc2ccc(Br)cc2s1	-6	100*
CC1CCCN(C(=O)c2cc3c(n2C)CCN(Cc2ccc(F)cc2)C3)C1 (configuration not stated)	-6	58*
Cc1ccc(CNC(=O)c2ccc3ncnc(N4CCCC4)c3c2)cc1C	1	-2
CCCNC(=O)N1CCN(c2ccc(CC)cc2)C(=O)C1C (configuration not stated)	0	-1
Cn1c(C(=O)N2CCC(N3CCCCC3)CC2)cc2c1CCN(Cc1ccccc1)C2	-2	31
C[N+](C)(C)CC(O)COc1ccc(C23CC4CC(CC(C4)C2)C3)cc1 (configuration not stated)	-10	24
O=C(Nc1nnc(C2=COCCO2)o1)c1ccc([N+](=O)[O-])cc1	-1	2
Cc1nc2sccn2c1-c1csc(Nc2cccc(O)c2)n1	-3	73*
O=C(CN1CCC2(CC1)N=C(c1ccccc1)C(=O)N2)Nc1cccc(C(F)(F)F)c1	-6	96*
O=C(CC(c1ccccc1)c1ccccc1)N1CCN(c2cccc(Cl)c2)CC1	-3	84*
C=CCn1c(C(=O)NC2CC2)cc2sc(Br)cc21	-5	-1
CC1=NN(C(=O)c2ccccc2)C(O)(c2ccc(Br)cc2)C1 (configuration not stated)	-3	17
CCC(=O)Nc1cccc(NC(=O)COc2cccc(C)c2C)c1	4	-1
O=C(Nc1ccc(Cc2ccncc2)cc1)c1cccc([N+](=O)[O-])c1	-2	10
N#CC1=C(N)Oc2cc(N)ccc2C1c1cc(Br)cs1 (configuration not stated)	-2	13
Cc1nnc(NC(=O)c2ccc(S(=O)(=O)N3CCCC(C)C3)cc2)o1 (configuration not stated)	-4	24
CCN1CCN(Cc2c(O)cc(C)c3c2OC(=Cc2cc4cc(Br)ccc4o2)C3=O)CC1	-3	35
CCOc1ccc(N2CC(c3nnc(NC(=O)C4CC4)o3)CC2=O)cc1 (configuration not stated)	-3	11
COc1ccc(OC)c(NC(=O)N2CC3CCCN3c3ccccc32)c1 (configuration not stated)	1	83*
SMILES	Pf apPOL block	mHTT CaM bind
CC[N+]1(CC(O)COC23CC4CC(CC(C4)C2)C3)CCCC1 (configuration not stated)	-4	-1
Cc1ccc2nc(/C(C#N)=C/c3ccc(O)c([N+](=O)[O-])c3)[nH]c2c1	0	59*
CC(=O)Nc1ccc(S(=O)(=O)NCCN2CCNC2=O)cc1Cl	4	x
CN(C)c1ccc(-c2nc3ccc(N)cc3[nH]2)cc1	-74	56*
CCCSc1nnc2c(n1)OC(/C=C/c1ccco1)Nc1ccccc1-2 (configuration not stated)	2	54*
C[C@@H]1CC=C[C@H]2[C@H]1C(=O)N(Cc1ccccc1)[C@H]2c1ccc(-c2ccoc2)cc1F	-7	60*
CCc1csc2nc(C)c(NC(=O)c3ccccc3C(F)(F)F)c(=O)n12	-5	-3
CCOc1cc(/C=C2/SC(=Nc3ccccc3)NC2=O)ccc1O	-14	45
C#CC(=C(C(=O)OC)C(C(=O)OC)=C(CC(=O)OC)C(=O)OC)c1ccccn1	0	x
Oc1c(C=NCc2ccccc2Cl)[nH]c2ccc(Br)c(Cl)c12	-4	72*
Nc1ccc(-c2nc3ccc(Oc4ccc5nc(-c6ccc(N)cc6)[nH]c5c4)cc3[nH]2)cc1	-3	84*
O=C(O)c1cc([N+](=O)[O-])c(C(=O)O)cc1Oc1cc(Cl)c(Cl)cc1Cl	-5	-5
O=C(Nc1cccc(F)c1)c1cc(S(=O)(=O)NCc2ccccc2Cl)ccc1F	-6	1
COc1ccccc1NC(=O)c1ccc2c(c1)-c1ccccc1C2=O	0	2
Cc1ccc(C2CC(C(F)F)n3ncc(C(=O)Nc4cnn(Cc5ccccc5C)c4)c3N2)cc1 (configuration not stated)	-3	56*
COc1cccc(/C=C2\C(=O)NN(c3ccccc3)C2=O)c1	2	6
CCN(CC)c1ccc(Nc2nc(-c3ccccc3)cs2)cc1	3	80*
Cc1noc(-c2ccccc2)c1NC(=O)Nc1ccc2sccc2c1	-11	x
O=C(Cc1ccc(F)cc1)Nc1nnc(C2CC(=O)N(c3ccc(F)cc3)C2)o1 (configuration not stated)	-1	80*
Cc1cccc(C)c1N=Cc1[nH]c2ccc(Br)c(Cl)c2c1O	-100	12
CC1=NN(c2ccc(C)c(C)c2)C(=O)/C1=C/c1ccc(N(C)C)c([N+](=O)[O-])c1	-4	1
